Values joined by “and” are separate entries in the source; they are usually repeats but may differ in a detail not shown here. Equal values may be shown once. ± gives the uncertainty stated by the source.
These compounds were tested on HEK293T-Rex ERSE-FLuc (assay: ERSE-FLuc reporter activation, triplicate confirmation, relative to 500 nM thapsigargin (% of thapsigargin); higher = stronger ATF6/ERSE reporter activation). Conditions: 6.8 µM; 18 h; screen: confirmation.
Protocol: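 HEK293T-Rex cells stably expressing the ERSE-firefly luciferase (BiP promoter, ATF6-preferring) or XBP1-splicing Renilla luciferase (IRE1/XBP1s) reporter, 1536-well plates, compound at 6.8 µM for 18 hr at 37 °C; luminescence read […] and expressed as % activation = 100*(compound - median DMSO)/(median 500 nM thapsigargin - median DMSO). Primary screen was single-pass; confirmation screen in triplicate (mean ± SD).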

Structure (SMILES)	ERSE-FLuc reporter activation
CC(=O)NC1C(OC2OC(CC(O)C3OC(n4ccc(=O)[nH]c4=O)C(O)C3O)C(O)C(O)C2NC(=O)/C=C\CCCCCCCCCC(C)C)OC(CO)C(O)C1O (stereo not given)	162 ± 5.7
O=C(CCCN1CCC2(CC1)C(=O)N(Cc1cccc(F)c1)CN2c1ccccc1)c1ccc(F)cc1	215 ± 16
O=C(CCCN1CCC2(CC1)C(=O)NCN2c1ccccc1)c1ccc(F)cc1	163 ± 21
C/C=C(/C)C(=O)O[C@H]1C(C)=C2[C@H]([C@@H]1OC(=O)CCCCCCC)[C@@](C)(OC(C)=O)C[C@H](OC(=O)CCC)[C@@]1(O)[C@H]2OC(=O)[C@@]1(C)O	109 and 88
CNc1ccc2oc(C[C@H]3O[C@@]4(CC[C@H]3C)O[C@H]([C@H](C)C(=O)c3ccc[nH]3)[C@H](C)C[C@H]4C)nc2c1C(=O)O	63.9 ± 3.1
